PubChem BioAssay (NCATS)
Inconclusive results are not listed. Active and inactive are the calls of the source. Unless noted, calls follow the shape of the dose curve; as a rule, active = well fitted curve in the direction sought with a large enough effect; inconclusive = small, poorly fitted or top-dose-only effect, or another doubt; inactive = no such curve, though single readings can be large; an effect the other way counts as inactive or inconclusive.

Assays:
[1] = molecular target: Lysosomal acid glucosylceramidase (Homo sapiens) (UniProt P04062); assay: Glucocerebrosidase-p2 (AID 348; in the data active = potency below about 10 µM; also: potency is read from the fitted curve at half-maximal effect); settings: purified GBA, blue fluorogenic substrate, 40 min
Chain of Lysosomal acid glucosylceramidase (Homo sapiens) (P04062 whole entry, looked up): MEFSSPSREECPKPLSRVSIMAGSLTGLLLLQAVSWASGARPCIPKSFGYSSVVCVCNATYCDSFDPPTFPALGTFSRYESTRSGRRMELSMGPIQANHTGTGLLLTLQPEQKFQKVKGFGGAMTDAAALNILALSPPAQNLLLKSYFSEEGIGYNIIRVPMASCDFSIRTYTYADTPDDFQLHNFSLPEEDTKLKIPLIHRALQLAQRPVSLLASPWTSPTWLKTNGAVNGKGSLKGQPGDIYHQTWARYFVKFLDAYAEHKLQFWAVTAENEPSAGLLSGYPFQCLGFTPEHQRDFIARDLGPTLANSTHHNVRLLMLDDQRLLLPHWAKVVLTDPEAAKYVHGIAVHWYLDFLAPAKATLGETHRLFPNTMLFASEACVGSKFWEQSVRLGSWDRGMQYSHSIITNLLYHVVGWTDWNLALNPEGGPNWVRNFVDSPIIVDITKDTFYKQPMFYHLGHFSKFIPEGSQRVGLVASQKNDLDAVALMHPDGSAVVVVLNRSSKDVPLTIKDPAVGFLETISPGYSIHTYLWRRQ
Outline: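 Compounds titrated from 0.6 nM upwards against 0.2 nM enzyme in pH 5.9 citric acid/KH2PO4, taurocholate, tween-20; blue fluorogenic substrate 80 uM, 40 min room temperature, stopped and read Ex 365/Em 440 for AC50.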

[2] = NFAT Signaling Pathway (AID 444; active = well fitted curve in either direction with a large enough effect, not every such curve was filed as active;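 also: carbachol stimulus at about its EC50 of 1 µM final; % is scaled to controls: 0 for no effect and ±100 for the full control effect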); settings: Jurkat NFAT-bla M1, carbachol, beta-lactamase ratio, 5 h; at 7.69 µM (top of the series) unless noted
Outline: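 Jurkat cells carrying an NFAT-driven β-lactamase reporter and co-transfected muscarinic M1 receptor were treated with compound plus carbachol (1 uM final, an EC50 level) for 5 h at 37 °C. CCF4 loading followed for 1 h at RT; 460/530 nm ratio gave %activity.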

[3] = Stat Signaling Pathway (AID 446; active = well fitted curve in either direction with a large enough effect, not every such curve was filed as active;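 also: ME-180 cervical cancer cells given 40 pM IL-6 alongside compound; SIE-controlled beta-lactamase reporter measured as 460/530 nm FRET emission ratio; % is scaled to controls: 0 for no effect and ±100 for the full control effect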); settings: ME-180 SIE beta-lactamase reporter, IL-6 stimulated, 5 h; at 7.69 µM (top of the series) unless noted
Outline: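 IL-6/STAT signaling read in ME-180 cells via an SIE beta-lactamase reporter. Stimulus was 40 pM IL-6 (its AC50) for 5 hrs, so both activation and inhibition register.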

[4] = molecular target: Glucocorticoid receptor (Homo sapiens) (UniProt P04150); assay: GR-GFP Redistribution (AID 450;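 active = compounds whose dose series gives a full or clear partial fitted curve of increased nuclear translocation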; also: potency is read from the fitted curve at half-maximal effect); settings: U2OS GR-GFP nuclear translocation, laser cytometry, 2 h
Chain of Glucocorticoid receptor (Homo sapiens) (P04150 whole entry, looked up, the tested form may be a part): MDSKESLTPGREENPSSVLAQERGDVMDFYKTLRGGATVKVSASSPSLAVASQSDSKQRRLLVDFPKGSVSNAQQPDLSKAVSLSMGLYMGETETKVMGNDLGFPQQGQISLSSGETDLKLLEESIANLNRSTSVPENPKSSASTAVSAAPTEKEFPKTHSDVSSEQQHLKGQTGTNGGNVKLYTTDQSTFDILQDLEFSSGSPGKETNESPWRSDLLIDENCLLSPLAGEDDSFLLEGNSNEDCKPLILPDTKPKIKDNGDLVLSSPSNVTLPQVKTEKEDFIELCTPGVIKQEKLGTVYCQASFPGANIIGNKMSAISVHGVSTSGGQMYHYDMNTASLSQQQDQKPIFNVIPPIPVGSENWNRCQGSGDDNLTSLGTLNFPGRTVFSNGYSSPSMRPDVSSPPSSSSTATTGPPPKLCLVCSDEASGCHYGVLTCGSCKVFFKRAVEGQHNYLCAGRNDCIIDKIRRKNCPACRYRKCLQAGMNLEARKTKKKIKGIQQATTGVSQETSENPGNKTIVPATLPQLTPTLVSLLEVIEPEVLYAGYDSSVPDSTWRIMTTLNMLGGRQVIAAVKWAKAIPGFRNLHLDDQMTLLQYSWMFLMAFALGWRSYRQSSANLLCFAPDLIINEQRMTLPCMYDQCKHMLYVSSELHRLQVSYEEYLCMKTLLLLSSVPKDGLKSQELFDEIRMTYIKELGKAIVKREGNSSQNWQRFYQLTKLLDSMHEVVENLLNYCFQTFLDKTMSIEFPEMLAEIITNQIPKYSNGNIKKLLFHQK

[5] = molecular target: Mitogen-activated protein kinase 10 (Mus musculus) (UniProt Q61831); assay: JNK3 AlphaScreen Assay (AID 530; active = well fitted curve in either direction with a large enough effect, not every such curve was filed as active;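 also: kinase came from lysate of stimulated human HepG2 cells; signal reports phosphorylation of biotinylated GST-cJun 1-79 at Ser73 with 10 µM ATP; % is scaled to controls: 0 for no effect and ±100 for the full control effect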); settings: JNK3 lysate, c-Jun phosphorylation; series mostly up to 57.1 µM
Outline: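 Inhibitors reduce antibody binding to phosphorylated biotin-cJun, lowering AlphaScreen luminescence. Lysates from HepG2 cells pre-activated by IL-1beta plus TNF-alpha supplied JNK3; compounds were titrated.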

[6] = molecular target: Cytochrome P450 3A4 (Homo sapiens) (UniProt P08684); assay: qHTS Assay for Inhibitors and Substrates of Cytochrome P450 3A4 (AID 884); settings: recombinant CYP3A4, Luciferin-PPXE luminescence; series mostly up to 57.1 µM; also: potency is read from the fitted curve at half-maximal effect; nearly all actives have a fitted effect of over 50% in size
Chain of Cytochrome P450 3A4 (Homo sapiens) (P08684 whole entry, looked up): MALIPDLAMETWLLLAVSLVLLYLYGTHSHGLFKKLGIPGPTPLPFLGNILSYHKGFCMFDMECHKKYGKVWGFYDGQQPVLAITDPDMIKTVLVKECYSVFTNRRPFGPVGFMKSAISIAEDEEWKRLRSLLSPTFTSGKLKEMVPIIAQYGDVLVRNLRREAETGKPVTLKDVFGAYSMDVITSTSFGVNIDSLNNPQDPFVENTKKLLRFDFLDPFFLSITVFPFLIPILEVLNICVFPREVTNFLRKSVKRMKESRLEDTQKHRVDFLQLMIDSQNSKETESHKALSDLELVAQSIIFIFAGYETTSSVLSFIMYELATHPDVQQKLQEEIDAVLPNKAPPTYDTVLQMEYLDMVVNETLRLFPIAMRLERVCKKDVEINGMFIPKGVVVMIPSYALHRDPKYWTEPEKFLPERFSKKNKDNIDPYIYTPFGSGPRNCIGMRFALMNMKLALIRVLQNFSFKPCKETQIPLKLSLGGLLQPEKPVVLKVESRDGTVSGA
Outline: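 20 nM human CYP3A4 with 25 uM Luciferin-PPXE (at KM) in 200 mM KPO4, preincubated 10 min with compound; NADPH regeneration started a 60 min RT reaction. Luciferin detected by luminescence, normalized to 57 uM ketoconazole as full inhibition.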

[7] = molecular target: Cytochrome P450 3A4 (Homo sapiens) (UniProt P08684); assay: qHTS Assay for Activators of Cytochrome P450 3A4 (AID 885); settings: recombinant CYP3A4, Luciferin-PPXE luminescence, 60 min; series mostly up to 57.1 µM; also: nearly all actives have a fitted effect of over 65% in size
Outline: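 Quantitative HTS format: compounds preincubated with 20nM human CYP3A4 and Luciferin-PPXE substrate at KM, reaction started by NADPH regeneration, stopped after 60 min, luciferase luminescence read 20 min later.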

[8] = molecular target: Cytochrome P450 2C19 (Homo sapiens) (UniProt P33261); assay: qHTS Assay for Inhibitors and Substrates of Cytochrome P450 2C19 (AID 899); settings: recombinant CYP2C19, luciferin-H EGE luminescence; series mostly up to 57.1 µM; also: nearly all actives have a fitted effect of over 60% in size; also: potency is read from the fitted curve at half-maximal effect
Chain of Cytochrome P450 2C19 (Homo sapiens) (P33261 whole entry, looked up): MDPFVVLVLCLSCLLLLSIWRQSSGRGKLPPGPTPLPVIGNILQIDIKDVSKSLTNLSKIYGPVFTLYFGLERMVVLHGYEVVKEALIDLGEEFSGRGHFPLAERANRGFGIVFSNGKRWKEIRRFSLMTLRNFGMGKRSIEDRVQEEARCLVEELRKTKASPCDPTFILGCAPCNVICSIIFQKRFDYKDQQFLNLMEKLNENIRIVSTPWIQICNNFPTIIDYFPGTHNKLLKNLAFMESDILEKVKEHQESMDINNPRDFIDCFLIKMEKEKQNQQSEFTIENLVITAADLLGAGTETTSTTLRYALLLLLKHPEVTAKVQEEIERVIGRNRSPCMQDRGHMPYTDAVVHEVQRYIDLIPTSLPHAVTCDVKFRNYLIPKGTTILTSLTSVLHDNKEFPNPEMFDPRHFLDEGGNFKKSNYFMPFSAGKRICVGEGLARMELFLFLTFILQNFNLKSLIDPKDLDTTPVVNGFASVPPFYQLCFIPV
Outline: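 In 50mM KPO4, the reaction held 5nM enzyme and KM-level (10uM) Luciferin-H EGE; it ran 60 min at 37C after NADPH regeneration and a 10 min compound preincubation. Luminescence values were scaled to 57uM ketoconazole as complete inhibition.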

[9] = qHTS Assay for Lipid Storage Modulators (AID 1519; calls by dose curve); settings: Drosophila S3 cells, BODIPY lipid droplet/cell ratio, laser cytometry, cells loaded with oleic acid; for activity change, negative = inhibition: at 57.5 µM (top of the series)
Outline: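 Cells seeded at 5,000 per well were treated with compounds over a concentration series and loaded with oleic acid (400 uM, as added). Lipid droplet fluorescence (488 nm excitation, 500-530 nm channel) was read by laser-scanning cytometry and normalized to 20 uM Triacsin C.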

[10] = molecular target: Dual specificity protein kinase CLK4 (Homo sapiens) (UniProt Q9HAZ1); assay: qHTS Assay for Inhibitors of CDC-like Kinase 4 (Kinase-Glo Assay) (AID 1770); settings: recombinant Clk4, Kinase-Glo ATP depletion luminescence; series mostly up to 66.7 µM; also: nearly all actives have a fitted effect of over 65% in size; also: potency is read from the fitted curve at half-maximal effect
Chain of Dual specificity protein kinase CLK4 (Homo sapiens) (Q9HAZ1 whole entry, looked up): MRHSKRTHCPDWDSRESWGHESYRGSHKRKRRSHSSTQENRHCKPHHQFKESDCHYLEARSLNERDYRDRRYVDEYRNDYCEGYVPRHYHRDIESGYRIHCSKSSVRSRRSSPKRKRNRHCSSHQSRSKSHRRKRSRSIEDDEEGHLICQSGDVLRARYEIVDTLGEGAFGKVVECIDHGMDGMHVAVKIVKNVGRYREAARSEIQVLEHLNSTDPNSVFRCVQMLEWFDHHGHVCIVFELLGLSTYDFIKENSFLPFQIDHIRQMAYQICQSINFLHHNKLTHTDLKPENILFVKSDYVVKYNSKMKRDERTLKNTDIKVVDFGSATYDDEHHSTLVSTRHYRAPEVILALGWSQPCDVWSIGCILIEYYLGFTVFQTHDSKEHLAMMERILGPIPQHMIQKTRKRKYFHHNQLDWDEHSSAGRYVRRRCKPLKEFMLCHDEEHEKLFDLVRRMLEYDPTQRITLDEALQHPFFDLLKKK
Outline: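 25 nM Clk4 with 100 uM RS repeat peptide and 1 uM ATP (final) in Tris pH7.5, 10 mM MgCl2, 4.5 h at room temperature. Remaining ATP measured by Kinase-Glo luciferase luminescence.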

[11] = molecular target: Dual specificity protein kinase CLK4 (Homo sapiens) (UniProt Q9HAZ1); assay: qHTS Assay for Inhibitors of CDC-like Kinase 4 (ADP-Glo Assay) (AID 1771); settings: recombinant CLK4, ADP-Glo luminescence; series mostly up to 80 µM; also: nearly all actives have a fitted effect of over 70% in size; also: potency is read from the fitted curve at half-maximal effect
Outline: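 25 nM Clk4 with 100 uM RS repeat peptide and 1 uM ATP (final) in buffer with 2 mM MgCl2, 0.5 mM EGTA, 2.5 mM DTT, 0.01% Triton X-100; 1 h at room temperature; ADP-Glo luminescence for ADP formed.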

[12] = molecular target: Dual specificity protein kinase CLK4 (Homo sapiens) (UniProt Q9HAZ1); assay: qHTS Assay for Inhibitors of CDC-like Kinase 4 (ADP-FP Assay) (AID 1795); settings: Transcreener ADP fluorescence polarization; series mostly up to 50 µM; also: nearly all actives have a fitted effect of over 60% in size; also: potency is read from the fitted curve at half-maximal effect
Outline: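 Recombinant Clk4 (6.25 nM) phosphorylated 100 uM RS repeat peptide with 1 uM ATP in 25 mM Tris pH 7.5, 10 mM MgCl2, 0.5 mM EGTA, 2.5 mM DTT, 0.01% Triton X-100 for 1 h. ADP was detected by Transcreener ADP2 competitive fluorescence polarization after 30 min at room temperature.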

[13] = molecular target: Ubiquitin carboxyl-terminal hydrolase 1 (Homo sapiens) (UniProt O94782); assay: Inhibitors of USP1/UAF1: Pilot qHTS (AID 504865); settings: purified USP1/UAF1, Ub-rhodamine cleavage fluorescence; series mostly up to 54.9 µM; also: nearly all actives have a fitted effect of over 35% in size; also: potency is read from the fitted curve at half-maximal effect
Chain of Ubiquitin carboxyl-terminal hydrolase 1 (Homo sapiens) (O94782 whole entry, looked up): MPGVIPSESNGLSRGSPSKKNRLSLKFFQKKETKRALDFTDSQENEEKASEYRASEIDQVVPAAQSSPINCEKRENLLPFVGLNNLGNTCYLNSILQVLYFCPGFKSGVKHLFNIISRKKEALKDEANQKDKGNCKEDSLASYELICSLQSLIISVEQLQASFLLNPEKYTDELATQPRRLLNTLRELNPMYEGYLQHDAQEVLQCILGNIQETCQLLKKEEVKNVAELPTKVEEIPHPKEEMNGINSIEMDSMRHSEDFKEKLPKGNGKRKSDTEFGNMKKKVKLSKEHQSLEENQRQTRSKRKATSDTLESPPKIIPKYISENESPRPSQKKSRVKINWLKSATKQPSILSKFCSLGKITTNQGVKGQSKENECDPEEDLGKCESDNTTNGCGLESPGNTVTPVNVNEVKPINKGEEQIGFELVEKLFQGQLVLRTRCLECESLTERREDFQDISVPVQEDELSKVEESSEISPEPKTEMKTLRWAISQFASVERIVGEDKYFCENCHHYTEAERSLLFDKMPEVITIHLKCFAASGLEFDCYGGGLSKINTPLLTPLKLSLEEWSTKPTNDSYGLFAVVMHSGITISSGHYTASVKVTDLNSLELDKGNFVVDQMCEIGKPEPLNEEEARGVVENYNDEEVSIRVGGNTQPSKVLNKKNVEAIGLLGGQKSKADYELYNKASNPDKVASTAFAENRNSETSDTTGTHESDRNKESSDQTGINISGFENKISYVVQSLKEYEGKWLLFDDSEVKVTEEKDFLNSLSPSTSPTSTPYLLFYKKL
Outline: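 USP1/UAF1 complex at 1 nM preincubated 15 min at room temperature with compound, then Ub-Rho substrate added at 150 nM final. Fluorescence (480/540 nm) read kinetically in 50 mM HEPES pH 7.8, 0.5 mM EDTA, 1 mM TCEP, 0.1 mg/ml BSA, 0.01% Tween-20.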

[14] = Primary qHTS for small molecule stabilizers of the endoplasmic reticulum resident proteome: Secreted ER Calcium Modulated Protein (SERCaMP) assay (AID 1508630); settings: SH-SY5Y GLuc-SERCaMP (Gaussia luciferase released on ER calcium loss) secretion, thapsigargin, luminescence; series mostly up to 38.4 µM; also: % is scaled to controls: 0 for no effect and ±100 for the full control effect
Outline: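 GLuc-SERCaMP-expressing SH-SY5Y cells, pretreated 16 h with compound, are challenged with thapsigargin to empty ER calcium stores; after 4 h, coelenterazine is added directly to the medium and luminescence is imaged.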

[15] = molecular target: Cytochrome P450 1A2 (Homo sapiens) (UniProt P05177); assay: p450-cyp1a2 (AID 410; calls by dose curve; also: potency is read from the fitted curve at half-maximal effect); settings: recombinant CYP1A2, luciferin-ME demethylation, luminescence; series mostly up to 57 µM
Chain of Cytochrome P450 1A2 (Homo sapiens) (P05177 whole entry, looked up): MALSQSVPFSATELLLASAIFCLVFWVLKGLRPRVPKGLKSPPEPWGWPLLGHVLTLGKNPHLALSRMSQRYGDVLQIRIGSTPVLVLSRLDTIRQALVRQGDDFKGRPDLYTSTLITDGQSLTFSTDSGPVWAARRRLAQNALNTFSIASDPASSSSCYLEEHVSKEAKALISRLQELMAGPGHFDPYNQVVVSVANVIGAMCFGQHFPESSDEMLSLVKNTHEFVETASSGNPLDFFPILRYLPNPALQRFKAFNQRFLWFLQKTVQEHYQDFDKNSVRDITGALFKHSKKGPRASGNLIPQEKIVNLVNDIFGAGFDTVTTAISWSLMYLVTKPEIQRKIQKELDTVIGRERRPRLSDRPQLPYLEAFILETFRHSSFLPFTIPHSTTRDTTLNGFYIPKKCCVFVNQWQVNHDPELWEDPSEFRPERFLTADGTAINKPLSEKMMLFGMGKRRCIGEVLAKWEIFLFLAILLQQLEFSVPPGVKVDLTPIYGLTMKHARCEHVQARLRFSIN
Outline: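 20nM CYP1A2 with 100uM Luciferin-ME (at Km) in 100mM KPO4; compound preincubated 10 min, NADPH regeneration added, 60 min at room temperature. Luciferin quantified by luminescence after detection reagent; normalized to 57 uM furafylline.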

[16] = molecular target: Glucocorticoid receptor (Homo sapiens) (UniProt P04150); assay: GR-EFC Redistribution (AID 451; calls by dose curve; also: potency is read from the fitted curve at half-maximal effect); settings: CHO-K1 GR-EFC translocation, beta-gal luminescence, 2 h
Outline: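 CHO-K1 cells stably expressing nuclear-localized β-gal enzyme acceptor and GR fused C-terminally to the enzyme donor fragment; ligand-driven nuclear translocation restores β-gal by complementation. Compounds titrated up to 46 uM final, 2 h at 37 °C; luminescence read.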

[17] = qHTS Assay for Identification of Small Molecule Agonists for Hypoxia Response Element Signaling Pathway (AID 914; active = well fitted activation curve with a large enough effect in the signal ratio, with a control signal flat, not every such curve was filed as active; the % refers to the signal ratio; also: potency is read from the fitted curve at half-maximal effect); settings: ME-180 (cervical carcinoma) HRE-bla reporter, beta-lactamase ratio, CoCl2, 17 h; activation: stronger effect = higher value
Outline: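 HRE-bla ME-180 assay for agonist-like enhancement of an EC50 CoCl2 stimulus: 17 h at 37 degrees Celsius, CCF4 for 2.5 h, ratiometric 460/530 nm signal converted to %Activity and fitted to AC50.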

[18] = molecular target: 3',5'-cyclic-AMP phosphodiesterase 4B (Homo sapiens) (UniProt Q07343); assay: qHTS Assay for Inhibitors of PDE-IV (AID 607; active = well fitted activation curve with a large enough effect in the main read-out, with a control signal flat, not every such curve was filed as active; also: % of control where 0% means no effect); settings: HEK293 ACTOne CNG channel cells, membrane potential fluorescence; series mostly up to 22.9 µM
Chain of 3',5'-cyclic-AMP phosphodiesterase 4B (Homo sapiens) (Q07343 whole entry, looked up): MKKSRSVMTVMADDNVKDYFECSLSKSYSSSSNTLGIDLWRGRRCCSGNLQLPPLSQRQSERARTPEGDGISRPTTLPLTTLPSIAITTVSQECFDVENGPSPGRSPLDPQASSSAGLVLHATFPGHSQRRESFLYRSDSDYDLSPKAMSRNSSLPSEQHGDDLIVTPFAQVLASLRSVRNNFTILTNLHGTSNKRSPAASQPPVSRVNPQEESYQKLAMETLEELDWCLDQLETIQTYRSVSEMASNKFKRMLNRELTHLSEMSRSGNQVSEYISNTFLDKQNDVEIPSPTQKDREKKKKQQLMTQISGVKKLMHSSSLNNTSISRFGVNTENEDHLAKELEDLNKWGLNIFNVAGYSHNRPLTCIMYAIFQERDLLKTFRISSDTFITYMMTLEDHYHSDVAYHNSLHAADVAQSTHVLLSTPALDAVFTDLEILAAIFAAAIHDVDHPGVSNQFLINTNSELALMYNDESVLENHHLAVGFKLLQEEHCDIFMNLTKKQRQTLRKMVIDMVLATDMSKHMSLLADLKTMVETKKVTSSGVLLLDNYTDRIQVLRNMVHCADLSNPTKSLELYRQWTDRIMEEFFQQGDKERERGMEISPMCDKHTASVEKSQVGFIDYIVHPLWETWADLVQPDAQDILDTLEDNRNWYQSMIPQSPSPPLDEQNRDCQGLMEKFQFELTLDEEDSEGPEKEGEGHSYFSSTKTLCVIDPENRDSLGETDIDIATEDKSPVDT
Outline: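 Live HEK293 cells with a modified cyclic nucleotide-gated (CNG) channel report intracellular cAMP via membrane-potential dye fluorescence (ex 535/em 590 nm). Endogenous PDE-IV was targeted. Compounds were tested at up to 22.9 uM final; RO 20-1724 100 uM served as control.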

[19] = measured here: cell count channel max response
[20] = measured here: lipid channel max response

Row | SMILES | Potency [1] | activity change, negative = inhibition [2] | activity, negative = inhibition [3] | Potency [4] | outcome [5] | Potency [6] | Potency [7] | Potency [8] | activity change, negative = inhibition [9] | max response [9, 19] | max response [9, 20] | Potency [10] | Potency [11] | Potency [12] | Potency [13] | Potency [14] | Potency [15] | Potency [16] | Potency [17] | Potency [18]
1 | FC(F)(F)c1ccccc1-c1nc(NCc2cccs2)c2ccccc2n1 | > 11.4 µM (inactive) | -18.2% (inactive) | -11.7% (inactive) | > 46 µM (inactive) | inactive | 3.98 µM (active) | inactive | 7.94 µM (active) | 2.3% (inactive) | 10.4% | 10.9% | inactive | inactive | inactive | 7.94 µM (active) | inactive |  |  |  | 
2 | COc1ncc2nc(-c3cccs3)c(=O)n(CCc3ccccc3)c2n1 | > 11.4 µM (inactive) |  |  | > 9.22 µM (inactive) | inactive |  | inactive |  | 2.39% (inactive) | -3.52% | -2.93% | inactive | inactive | inactive | inactive | inactive | 1.26 µM (active) | > 46 µM (inactive) | 3.16 µM (active) | 
3 | COc1ccc2[nH]cc(CCNc3ncnc4ccc(-c5cccnc5)cc34)c2c1 | > 11.4 µM (inactive) | 18.7% (inactive) | -10.2% (inactive) | > 46 µM (inactive) |  |  | inactive |  | -3.03% (inactive) | -7.3% | -9.11% | 2.24 µM (active) | 2.24 µM (active) | 3.16 µM (active) | inactive | inactive | 0.0794 µM (active) | > 46 µM (inactive) |  | inactive
4 | COc1ccc(-c2nc3cnc(N4CCN(C)CC4)nc3n(Cc3cccs3)c2=O)cc1 | > 11.4 µM (inactive) |  |  | > 9.22 µM (inactive) |  |  |  | inactive | 1.59% (inactive) | 17.6% | 18% | inactive | inactive | inactive |  | inactive |  | > 46 µM (inactive) |  | inactive
5 | Cc1nc2cncnc2n(C2CC2)c1=O | > 11.4 µM (inactive) | 2.34% (inactive) | -12.1% (inactive) | > 9.22 µM (inactive) | inactive |  | inactive | 3.98 µM (active) | 9.2% (inactive) | 24% | 34.8% | inactive | inactive | inactive | inactive | inactive | 15.8 µM (active) | > 46 µM (inactive) |  | inactive
6 | COc1cccc(Nc2ncc3nc(CCc4ccccc4)c(=O)n(C)c3n2)c1 | > 11.4 µM (inactive) | 21.6% (inactive) | -7.18% (inactive) |  | inactive |  |  |  | -10% (inactive) | 27.3% | 12.3% | inactive | inactive | inactive | inactive | inactive |  | > 46 µM (inactive) |  | 
